From PubChem BioAssay (NCI)
This is part of a sample that, as a whole, favours compounds with a hit. Of some 79,000 tested, about 15% had one in any assay. Active and inactive are the calls of the source. No stated cut-off is given here; in the data, active means growth inhibition above about 70%; inactive means the rest.

Tests used:
[1] = NCI Yeast Anticancer Drug Screen. Data for the rad52 strain (AID 147);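 further: 0% = growth of vehicle-treated control cultures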; settings: S. cerevisiae rad52 mutant growth inhibition, stronger effect = higher value
Procedure, shortened: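 Measured: yeast growth inhibition. System: strain with a defined DNA damage repair alteration. Reference: vehicle-treated control cultures.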

[2] = NCI Yeast Anticancer Drug Screen. Data for the wt1 strain (AID 149);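 further: 0% = growth of vehicle-treated wt1 cultures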; settings: S. cerevisiae wt1 strain (SPY 50644) growth inhibition, stronger effect = higher value
Procedure, shortened: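 Measured: growth of wt1 yeast under compound versus vehicle treatment, reported as inhibition.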

[3] = NCI Yeast Anticancer Drug Screen. Data for the rad50EPP+ strain (AID 151);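 further: 0% = growth of vehicle-treated control cultures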; settings: S. cerevisiae rad50 mutant strain, stronger effect = higher value
Procedure, shortened: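 One strain with a rad50 alteration (rad50EPP+) was compound-treated, its growth then compared to that of vehicle controls.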

[4] = NCI Yeast Anticancer Drug Screen. Data for the mgt1 strain (AID 153); settings: S. cerevisiae mgt1 mutant growth inhibition, stronger effect = higher value
Procedure, shortened: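 After exposure of the mgt1 yeast mutant to compound, growth was measured and reported as inhibition compared with vehicle controls.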

[5] = NCI Yeast Anticancer Drug Screen. Data for the rad50 strain (AID 155);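 further: 0% = growth of vehicle-only cultures of the same strain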; settings: S. cerevisiae rad50 strain growth inhibition, stronger effect = higher value
Procedure, shortened: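 Growth of the mutant yeast was measured after compound exposure and referenced to vehicle-treated cultures.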

[6] = NCI Yeast Anticancer Drug Screen. Data for the mec2-1 strain (AID 157); settings: S. cerevisiae mec2-1 strain, stronger effect = higher value
Procedure, shortened: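 Test agents were screened against the mec2-1 yeast strain, with defined DNA repair or cell cycle alteration. Growth was scored as inhibition against vehicle-only controls.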

[7] = NCI Yeast Anticancer Drug Screen. Data for the sgs1 mgt1 strain (AID 161);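 further: 0% = growth of cultures given vehicle only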; settings: S. cerevisiae sgs1 mgt1 strain, stronger effect = higher value
Procedure, shortened: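 Inhibition of yeast growth, normalised to vehicle-treated controls, is reported for a strain bearing genetic alterations in DNA damage repair.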

[8] = NCI Yeast Anticancer Drug Screen. Data for the CLN2oe strain (AID 163);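 further: 0% = growth of vehicle-only control cultures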; settings: S. cerevisiae CLN2oe strain, stronger effect = higher value
Procedure, shortened: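 Here, growth inhibition in a cell-cycle-altered yeast strain after compound exposure was quantified against vehicle control growth.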

[9] = NCI Yeast Anticancer Drug Screen. Data for the cln2 rad14 strain (AID 165);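 further: 0% = growth equal to vehicle treated cultures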; settings: S. cerevisiae cln2 rad14 strain, stronger effect = higher value
Procedure, shortened: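 Growth of compound-exposed yeast (cln2 rad14 genotype) measured and expressed as inhibition relative to vehicle.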

[10] = NCI Yeast Anticancer Drug Screen. Data for the bub3 strain (AID 167); settings: S. cerevisiae bub3 mutant strain, stronger effect = higher value
Procedure, shortened: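 Whole-cell yeast assay. The mutant strain was incubated with compounds, and growth inhibition was determined by comparison with vehicle-treated cells.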

[11] = NCI Yeast Anticancer Drug Screen. Data for the mlh1 strain (AID 171);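 further: 0% = growth of vehicle-treated control cultures of the same strain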; settings: S. cerevisiae mlh1 strain growth inhibition, stronger effect = higher value
Procedure, shortened: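 Here the genetically defined yeast mutant is grown with each compound, and the extent to which its growth falls below that of vehicle-exposed cells is reported.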

[12] = NCI Yeast Anticancer Drug Screen. Data for the sgs1 strain (AID 173);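 further: 0% = growth of vehicle-only control cultures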; settings: S. cerevisiae sgs1 mutant, stronger effect = higher value
Procedure, shortened: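 Relative growth inhibition, referenced to vehicle, was determined in a yeast strain with a defined alteration affecting DNA damage repair or cell cycle control after compound exposure.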

[13] = NCI Yeast Anticancer Drug Screen. Data for the mlh1 rad18 strain (AID 175); settings: S. cerevisiae mlh1 rad18 strain growth inhibition, stronger effect = higher value
Procedure, shortened: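 In this whole-cell yeast screen, a strain with altered DNA damage repair is challenged with compound, and its growth is measured against matched vehicle-treated controls.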

[14] = NCI Yeast Anticancer Drug Screen. Data for the rad18 strain (AID 177); settings: S. cerevisiae rad18 mutant growth inhibition, stronger effect = higher value
Procedure, shortened: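 Screen uses a yeast strain with a defined lesion in DNA damage repair; compound effect is read as loss of growth compared to untreated vehicle cultures.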

[15] = at 5.0 µM (retest, dose inferred, filed as 0.5)
[16] = at 50.0 µM (retest, dose inferred, filed as 5.0)

Measured: growth inhibition

CC1(C)CC(=O)C(C(=O)Nc2cccs2)=C(O)C1
inactive: [1]; at 1.2 µM -8% | [1]; at 3.7 µM 7% | [1]; at 11.0 µM 17% | [1]; at 33.0 µM 64% | [2]; at 1.2 µM 21% | [2]; at 3.7 µM 28% | [2]; at 11.0 µM 23% | [2]; at 33.0 µM 50% | [3]; at 1.2 µM -56% | [3]; at 3.7 µM -63% | [3]; at 11.0 µM -53% | [3]; at 33.0 µM 18% | [4]; at 1.2 µM 10% | [4]; at 3.7 µM 18% | [4]; at 11.0 µM 35% | [5]; at 1.2 µM 14% | [5]; at 3.7 µM 16% | [5]; [15] 26% | [5]; at 11.0 µM 18% | [5]; [16] 42% | [6]; at 1.2 µM 3% | [6]; at 3.7 µM -18% | [6]; [15] 6% | [6]; at 11.0 µM 20% | [6]; [16] 49% | [7]; [15] -5% | [7]; [16] 61% | [8]; at 1.2 µM 15% | [8]; at 3.7 µM 26% | [8]; at 11.0 µM 29% | [8]; at 33.0 µM 63% | [9]; [15] 23% | [9]; [16] 37% | [10]; at 1.2 µM 26% | [10]; at 3.7 µM 23% | [10]; [15] 16% | [10]; at 11.0 µM 41% | [11]; at 1.2 µM 1% | [11]; at 3.7 µM 4% | [11]; at 11.0 µM 30% | [12]; at 1.2 µM 8% | [12]; at 3.7 µM 23% | [12]; at 11.0 µM 38% | [13]; [15] -36% | [13]; [16] 2% | [14]; at 1.2 µM 1% | [14]; at 3.7 µM 1% | [14]; at 11.0 µM 7% | [14]; at 33.0 µM 48%
active: [1]; at 100.0 µM 99% | [2]; at 100.0 µM 99% | [3]; at 100.0 µM 98% | [4]; at 33.0 µM 92% | [4]; at 100.0 µM 98% | [5]; at 33.0 µM 70% | [5]; at 50.0 µM 88.8% | [5]; at 100.0 µM 98% | [6]; at 33.0 µM 78% | [6]; at 50.0 µM 93% | [6]; at 100.0 µM 98% | [7]; at 50.0 µM 93.3% | [8]; at 100.0 µM 99% | [9]; at 50.0 µM 89.4% | [10]; at 33.0 µM 82% | [10]; [16] 70% | [10]; at 50.0 µM 90.8% | [10]; at 100.0 µM 99% | [11]; at 33.0 µM 92% | [11]; at 100.0 µM 99% | [12]; at 33.0 µM 88% | [12]; at 100.0 µM 99% | [13]; at 50.0 µM 90.4% | [14]; at 100.0 µM 99%
